Calls of active or inactive are those of the source. Unless noted, no rule for the calls is given here.

In test [1] the test system is XIP peptide (Xip251-270) binding. The test is described as follows: XIP fragment 251-270 binding compounds – biochemical, small-molecule microarray, fluorescence 635/667 nm, 0.1 µg/mL protein, primary screen (AID 1182). The conditions noted are these: fluorescent protein binding, 635 nm, higher = more signal, called active from +8 up or from −8 down.
A further test relates to XIP peptide (Xip251-270). The test is described as follows: compounds binding XIP fragment 251-270 – biochemical, small-molecule microarray, fluorescence 635/667 nm, 0.5 µg/mL protein, primary screen (AID 1183). The conditions noted are these: fluorescence 635 nm, higher = more signal.
A short description of test [2]: blood-stage malaria parasite viability loss – strain 3D7, DAPI fluorescence, 100 nL, primary screen (AID 1184).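 Also: parasites grown inside human red blood cells in medium with human serum.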 As to conditions: P. falciparum 3D7 growth, 3 d, higher = more signal.
The target in test [3] is Homeobox protein Hox-A13 (Mus musculus) (UniProt Q62424). Kind of test: disruptors of Hoxa13 oligonucleotide interaction – biochemical, fluorescence polarization, labeled oligonucleotide, primary screen (AID 1185). The conditions noted are these: Hoxa13:DNA binding, 15 min, higher = more signal, called active from +8 up or from −8 down.
A short description of test [4]: blockers of DNA damage checkpoint Chk1 activation – imaging, HeLa, hydroxyurea, phospho-Chk1 antibody, percent positive cells, primary screen (AID 1186). The conditions noted are these: hydroxyurea-induced phospho-Chk1 immunofluorescence imaging, higher = more signal.
The nature of test [5]: blockers of DNA damage checkpoint Chk1 activation – imaging, HeLa, hydroxyurea, phospho-Chk1 nuclear intensity, primary screen (AID 1187). The conditions noted are these: hydroxyurea-induced phospho-Chk1 immunofluorescence imaging, higher = more signal.

Chain of Homeobox protein Hox-A13 (Mus musculus) (Q62424 whole entry, looked up): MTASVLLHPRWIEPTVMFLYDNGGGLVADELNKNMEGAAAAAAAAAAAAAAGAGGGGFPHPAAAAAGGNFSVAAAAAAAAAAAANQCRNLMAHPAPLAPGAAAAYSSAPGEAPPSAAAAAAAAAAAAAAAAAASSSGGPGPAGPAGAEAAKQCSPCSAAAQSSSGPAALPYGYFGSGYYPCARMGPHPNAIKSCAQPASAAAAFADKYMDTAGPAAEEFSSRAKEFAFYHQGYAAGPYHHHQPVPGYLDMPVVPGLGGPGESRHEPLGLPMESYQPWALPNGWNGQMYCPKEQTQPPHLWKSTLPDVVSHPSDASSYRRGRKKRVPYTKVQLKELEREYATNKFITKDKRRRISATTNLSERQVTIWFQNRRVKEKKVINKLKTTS

Regarding `C=C[C@H](CO)NS(=O)(=O)c1ccc(Br)cc1`, the composite z-score in test [1] was -0.365 (inactive); with XIP peptide (Xip251-270), 0.242. In addition, the z-score was 0.843 in test [2], 0.205 (inactive) in test [3], -0.462 (inactive) in test [4] and -0.458 (inactive) in test [5].
In the case of `C=CCC(OC(C)=O)[C@@H]1[C@@H](N(Cc2ccc(-c3cccc(C(F)(F)F)c3)o2)C(=O)c2ccc(C)cc2)c2cc(OCCCO)ccc2N1C(=O)Cc1ccc2ccccc2c1` (stereo partly specified), the composite z-score in test [1] is 0.332 (inactive); with XIP peptide (Xip251-270), -0.0506. Besides, the z-score was 0.337 in test [2], -0.62 (inactive) in test [3], -0.385 (inactive) in test [4] and -0.709 (inactive) in test [5].
Consider `O=C1O[C@@H](c2ccccc2)[C@@H](c2ccccc2)N2[C@@H](c3ccccc3OCCO)[C@]3(C(=O)Nc4ccccc43)[C@@H](C(=O)Nc3nc4ccccc4s3)[C@H]12`, for which the composite z-score in test [1] is 1.13 (inactive); in the test on XIP peptide (Xip251-270) it was 0.797. The z-score was -1.54 in test [2], 1.91 (inactive) in test [3], 0.489 (inactive) in test [4] and 0.794 (inactive) in test [5].
In the case of `COCCOC(=O)N1C(=O)[C@@]2(c3ccccc31)[C@H](C(=O)N1CCc3cc(OC)c(OC)cc3C1)[C@H]1C(=O)O[C@H](c3ccccc3)[C@H](c3ccccc3)N1[C@@H]2c1ccc(OCCO)cc1`, the composite z-score was 2.52 (inactive) in test [1] and 0.8 in the test with XIP peptide (Xip251-270). The z-score in test [2] is -2.33; in test [3], 1.9 (inactive); in test [4], 0.111 (inactive); in test [5] it was 0.55 (inactive).
On to `COc1ccc(CCNC(=O)[C@@]2(Sc3ccc(C)cc3)CC(=O)N(C(C)C)[C@@H]2c2ccc(CO)cc2I)cc1`, for which the values for the composite z-score (in test [1]; with XIP peptide (Xip251-270)) were 0.427 (inactive) and 0.368, respectively. The z-score in test [2] was -1.01; in test [3], -2.89 (inactive); in test [4], 0.332 (inactive); in test [5], 0.404 (inactive).
Turning to `Cc1ccc([C@@H]2C[C@@H](Sc3ccccc3)[C@H](C(=O)O)CN2S(=O)(=O)c2ccc(C)cc2)cc1`, the composite z-score in test [1] is 0.571 (inactive); with XIP peptide (Xip251-270), 0.8. Besides, the z-score in test [2] was -0.706; in test [3], -7.26 (inactive); in test [4], 0.57 (inactive); in test [5] it was 0.498 (inactive).
`COC(=O)[C@@]1(Cc2ccc(OC)cc2)[C@H]2c3cc(C(=O)N4CCCC4)n(CCN4CNCC4=O)c3C[C@H]2CN1C(=O)c1ccccc1`: the results for the composite z-score (in test [1]; in the test on XIP peptide (Xip251-270)) were 0.281 (inactive) and -0.35, respectively. Besides, the z-score in test [2] was -1.8; in test [3] it was -4.34 (inactive); in test [4] it was 0.525 (inactive); in test [5], 0.163 (inactive).
Turning to `COCCOC(=O)N1C(=O)[C@@]2(c3cc(C#Cc4ccc(OC)cc4)ccc31)[C@H](c1ccc(O)cc1)N1[C@H](c3ccccc3)[C@H](c3ccccc3)OC(=O)[C@H]1[C@@H]2C(=O)N1CCc2cc(OC)c(OC)cc2C1`, the figures for the composite z-score (in test [1]; in the test with XIP peptide (Xip251-270)) were 0.109 (inactive) and 0.629, respectively. The z-score in test [2] is -2.17; in test [3], -1.71 (inactive); in test [4] it was 0.264 (inactive); in test [5], 0.948 (inactive).
For `C=C(/C(=C/C[C@H](OC(C)=O)c1ccc(CO)o1)c1cc(C(=O)OC)ccc1OC)C(C)C`, the composite z-score is -0.508 (inactive) in test [1] and -0.567 with XIP peptide (Xip251-270). In addition, the z-score in test [2] is -2.09; in test [3] it was -4.8 (inactive); in test [4], -0.33 (inactive); in test [5], -0.286 (inactive).
With `COC(=O)C[C@H]1O[C@]2(C(=O)N(C)c3ccccc32)[C@@H](C)[C@@H]1[Si](C)(C)F`, the composite z-score in test [1] is -0.0066 (inactive); in the test on XIP peptide (Xip251-270), 0.181. Besides, the z-score is 0.522 in test [2], -1.19 (inactive) in test [3], 0.23 (inactive) in test [4] and 0.843 (inactive) in test [5].
For `CC(C)OC(=O)C=C1C[C@@H](c2ccccn2)O[C@@H](c2ccccn2)O1`, the composite z-score is 1.4 (inactive) in test [1] and -0.0957 with XIP peptide (Xip251-270). Moreover, the z-score in test [2] is -0.929; in test [3], -5.67 (inactive); in test [4], 0.367 (inactive); in test [5], 0.129 (inactive).
As to `CC(C)N1C(=O)C[C@@](C(=O)NCC(F)(F)F)(c2ccc([N+](=O)[O-])cc2)[C@H]1c1ccc(CO)cc1`, the composite z-score in test [1] is 0.0334 (inactive); in the test on XIP peptide (Xip251-270) it was 0.202. For the same compound, the z-score in test [2] is -1.38; in test [3] it was -2.67 (inactive); in test [4] it was -0.317 (inactive); in test [5] it was -0.273 (inactive).
On to `C=CCOC(=O)[C@@H]1[C@H]2C(=O)O[C@H](c3ccccc3)[C@H](c3ccccc3)N2[C@H](c2ccc(OCCOC(=O)[C@H]3C[C@H]4C(=O)N5CCC[C@H]5C(=O)N4[C@H]3c3ccc(O)cc3)cc2)[C@@]12C(=O)Nc1ccc(I)cc12`, for which the composite z-score in test [1] is 1.93 (inactive); in the test on XIP peptide (Xip251-270) it was 0.833. The z-score in test [2] is -1.56; in test [3], 1.53 (inactive); in test [4], -0.0415 (inactive); in test [5], 0.0454 (inactive).
Turning to `COc1ccc([Si](C)(C)[C@H]2[C@H](CCO)O[C@@]3(C(=O)N(Cc4ccc(N(C=O)c5ccccc5)cc4)c4ccccc43)[C@@H]2C)cc1`, the composite z-score in test [1] is 0.381 (inactive); in the test on XIP peptide (Xip251-270), 0.282. Further, the z-score in test [2] is -1.93; in test [3], -0.824 (inactive); in test [4] it was 1.27 (inactive); in test [5], -0.123 (inactive).
For the compound `C=CCN1C(=O)[C@@]2(CC=C)N=C(c3ccc(OCCCO)cc3)O[C@H]2c2ccccc21`, the composite z-score in test [1] was 0.881 (inactive); in the test on XIP peptide (Xip251-270), 0.751. The z-score in test [2] is -1.99; in test [3], -2.65 (inactive); in test [4], -0.772 (inactive); in test [5], -0.86 (inactive).
In the case of `COCCOC(=O)N1C(=O)[C@@]2(c3cc(C#CCNC(N)=O)ccc31)[C@H](C(=O)N1CCN(c3ncccn3)CC1)[C@H]1C(=O)O[C@H](c3ccccc3)[C@H](c3ccccc3)N1[C@@H]2c1ccc(OCCO)cc1`, the composite z-score is 0.0897 (inactive) in test [1] and 0.697 with XIP peptide (Xip251-270). The z-score in test [2] was -0.939; in test [3], 0.245 (inactive); in test [4], 0.138 (inactive); in test [5], 0.0943 (inactive).
On to `C=CCC(OC(C)=O)[C@@H]1[C@@H](N(Cc2ccc(-c3ccccc3)cc2)C(=O)Cc2ccc(OC)cc2)c2cc(OCCCO)ccc2N1C(=O)Cc1ccc2ccccc2c1` (stereo partly specified), for which the values for the composite z-score (in test [1]; in the test on XIP peptide (Xip251-270)) were 1.46 (inactive) and -0.282, respectively. The z-score in test [2] was -0.874; in test [3], -1.62 (inactive); in test [4] it was 0.802 (inactive); in test [5], 0.325 (inactive).
As to `C=CC[C@@]12N=C(c3ccc(OCCCO)cc3)O[C@@H]1c1ccccc1N(C)C2=O`, the composite z-score is 0.535 (inactive) in test [1] and 0.759 with XIP peptide (Xip251-270). Further, the z-score in test [2] was -1.9; in test [3] it was -4.57 (inactive); in test [4], 0.221 (inactive); in test [5], 0.444 (inactive).
As to `COc1ccc(C(=O)Nc2ccc(CN3C(=O)[C@]4(O[C@H](CCO)[C@@H]([Si](C)(C)c5ccc(OC)cc5)[C@@H]4C)c4ccccc43)cc2)cc1`, the composite z-score is 2.8 (inactive) in test [1] and 0.618 in the test on XIP peptide (Xip251-270). Besides, the z-score in test [2] is -2.82; in test [3], -0.677 (inactive); in test [4], -0.02 (inactive); in test [5], 0.458 (inactive).
With `C=CCNC(=O)[C@@H]1[C@H]2C(=O)O[C@H](c3ccccc3)[C@H](c3ccccc3)N2[C@H](c2ccc(O)cc2)[C@@]12C(=O)N(C(=O)OCCOC)c1ccc(C#CCNC(N)=O)cc12`, the composite z-score was 0.963 (inactive) in test [1] and 0.787 with XIP peptide (Xip251-270). Besides, the z-score in test [2] is 0.251; in test [3] it was -2.11 (inactive); in test [4], -0.26 (inactive); in test [5], -0.436 (inactive).
As to `COC(=O)[C@@]1(Cc2ccc(OC)cc2)[C@H]2c3cc(C(=O)N4CCCC4)n(Cc4ccc(O)c(OC)c4)c3C[C@H]2CN1C(=O)c1ccccc1`, the composite z-score in test [1] is 1.29 (inactive); in the test with XIP peptide (Xip251-270) it was 0.575. In addition, the z-score in test [2] was -1.65; in test [3], -4.69 (inactive); in test [4] it was 0.449 (inactive); in test [5], 0.27 (inactive).
As for `O=C(NCCN1CCOCC1)[C@@H]1c2ccccc2C(=O)N(C2CCCCC2)[C@H]1c1ccc(CO)cc1`, the results for the composite z-score (in test [1]; with XIP peptide (Xip251-270)) were -0.403 (inactive) and 0.0759, respectively. The z-score is -1.23 in test [2], -4.02 (inactive) in test [3], -0.389 (inactive) in test [4] and -0.611 (inactive) in test [5].
Regarding `CCCC[C@@H]1C[C@H]1[C@@H](NC(=O)C(C)(C)C)c1ccc(C(F)(F)F)cc1`, the composite z-score is 0.503 (inactive) in test [1] and 0.414 in the test with XIP peptide (Xip251-270). The z-score was -0.948 in test [2], 1.43 (inactive) in test [3], -0.109 (inactive) in test [4] and -0.236 (inactive) in test [5].
Regarding `CN(C)CCCCCCNC(=O)[C@H]1C[C@H]2C(=O)N3CCC[C@H]3C(=O)N2[C@H]1c1ccc(O)cc1`, the composite z-score in test [1] was 1.75 (inactive); in the test on XIP peptide (Xip251-270), 0.926. The z-score was -1.15 in test [2], -0.246 (inactive) in test [3], -0.0982 (inactive) in test [4] and 0.307 (inactive) in test [5].
Turning to `COC(=O)[C@]1(CCC(=O)OC(C)(C)C)N=C(c2ccc(OCCCO)cc2)O[C@@H]1c1ccccc1CN=[N+]=[N-]`, the composite z-score in test [1] was 1.52 (inactive); with XIP peptide (Xip251-270), 0.767. Also, the z-score is -2.03 in test [2], -0.506 (inactive) in test [3], 0.121 (inactive) in test [4] and -0.0667 (inactive) in test [5].
`CCOC(=O)[C@H]1C/C=C/C[C@H](C(=O)OCC)C(=O)O[C@H]2[C@@H](OC)O[C@H](CO)[C@@H](OC(=O)c3c(OC)cccc3OC)[C@@H]2OC1=O`: the values for the composite z-score (in test [1]; in the test with XIP peptide (Xip251-270)) were 0.676 (inactive) and 0.709, respectively. Also, the z-score in test [2] is 0.754; in test [3] it was -3 (inactive); in test [4], -0.0052 (inactive); in test [5], -0.142 (inactive).

(Values after PubChem BioAssay.)
